Source: PubChem BioAssay AID741 (SRMLSC, 2007)
Results filed as inconclusive are left out. Calls of active or inactive are those of the source. Cut-off read from the data, not from the text of the source: active = toxicity enhancement factor above about 0.054; inconclusive = between about 0.00067 and that limit; inactive = weaker than that.

Assay: reversers of MRP drug resistance, dose response, cell-based (AID 741)
Conditions: MRP-overexpressing cells, viability with/without cytotoxic drug; slope difference: measured here: slope difference tox minus reversal, stronger effect = higher value; toxicity enhancement factor: stronger effect = higher value; viability: measured here: viability series, compound alone, at 10 µM, stronger effect = lower value

SMILES | slope difference | toxicity enhancement factor | viability
O[C@H]1[C@H](O)[C@@H](O)CN2CC[C@H](O)[C@H]12 | -0.39 | -0.0036 (inactive) | 98.5%
O=C1CCCC2C3CCCN4CCCC(CN12)C34 (stereo unspecified) | -0.494 | -0.0048 (inactive) | 94.7%
